From PubChem BioAssay (Tox21)
Results filed as inconclusive are left out. Active and inactive are the calls of the source. Unless noted, the call rests on the fitted dose curve; in most records, active means well fitted curve in the direction sought with a large enough effect in the repeat runs; inconclusive means weak or mixed curves; inactive means no such curve, though single readings can be large; an effect the other way counts as inactive or inconclusive.

Assays:
[1] = qHTS assay to identify small molecule agonists of the vitamin D receptor (VDR) signaling pathway - cell viability counter screen (AID 743224); further: series mostly up to about 63 µM; on the % scale 0 is the no-effect control and ±100 the full control effect; nearly all actives have a fitted effect of over 50% in size
Outline: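 Luminescence from CellTiter-Glo, read after 30 min at room temperature, reports viability of VDR-bla cells treated with compounds for 16 h at 37C in the wells used for the beta-lactamase FRET read.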

[2] = qHTS assay to identify small molecule antagonists of the vitamin D receptor (VDR) signaling pathway - cell viability counter screen (AID 743225); further: on the % scale 0 is the no-effect control and ±100 the full control effect; nearly all actives have a fitted effect of over 50% in size
Outline: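 Parallel cytotoxicity test: VDR-UAS-bla HEK 293T, 3 nM (final) 1-alpha,25-dihydroxyvitamin D3 with test compound, 16 h, 37C. Endpoint is CellTiter-Glo luminescence in the same wells.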

[3] = qHTS assay to identify small molecule agonists of the NFkB signaling pathway (AID 1159509; active means well fitted curve in the direction sought with a large enough effect in the signal ratio in the repeat runs, not every such curve was filed as active; the % refers to the signal ratio; further: series mostly up to about 61 µM; on the % scale 0 is the no-effect control and ±100 the full control effect)
Outline: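 NFkB-bla ME-180 cells with a beta-lactamase reporter under an NF-kB response element were plated overnight, treated with compounds in DMSO for 5 hr at 37 C, then loaded with FRET substrate for 1.5 hr at room temperature.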

[4] = qHTS assay to identify small molecule agonists of the NFkB signaling pathway - cell viability counter screen (AID 1159515; calls by dose curve; further: series mostly up to about 61 µM; on the % scale 0 is the no-effect control and ±100 the full control effect; nearly all actives have a fitted effect of over 55% in size)
Outline: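 Luminescence from CellTiter-Glo (30 min, room temperature) gives viability, measured in the same wells as the beta-lactamase reporter read. Cells were NFkB-bla ME-180, 2,000 per well, treated 5 hr with compounds.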

[5] = qHTS assay to identify small molecule agonists of the endoplasmic reticulum stress response signaling pathway (AID 1159516; active means well fitted activation curve with a large enough effect in the signal ratio in the repeat runs, not every such curve was filed as active; the % refers to the signal ratio; further: on the % scale 0 is the no-effect control and ±100 the full control effect)
Outline: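 Read-out is beta-lactamase cleavage of a FRET substrate (405 nm excitation; 460 and 530 nm emissions) in ESRE-bla HeLa cells after a 5 hr compound exposure at 37 C. Substrate incubation ran 2 hr at room temperature.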

[6] = qHTS assay to identify small molecule antagonists of the retinoid-related orphan receptor gamma (ROR-gamma) signaling pathway - cell viability counter screen (AID 1159520); further: on the % scale 0 is the no-effect control and ±100 the full control effect; nearly all actives have a fitted effect of over 50% in size
Outline: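 Cytotoxicity was read from cellular ATP (CellTiter-Glo luminescence) after 16 hr at 37 C with 1 uM doxycycline induction. The inducer was added 2 hr after compound transfer to Tet-on ROR gamma CHO cells.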

[7] = target: Nuclear receptor ROR-gamma (Homo sapiens) (UniProt P51449); experiment: qHTS assay to identify small molecule antagonists of the retinoid-related orphan receptor gamma (ROR-gamma) signaling pathway (AID 1159521;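 further: CHO cells with doxycycline inducible ROR-gamma driving an RORE luciferase reporter; top concentration of the series differs between compounds; on the % scale 0 is the no-effect control and ±100 the full control effect; nearly all actives have a fitted effect of over 50% in size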)
Outline: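 Decreased RORE-driven luciferase luminescence indicates antagonism. Tet-on RORγ CHO cells received compound, then 1 uM final doxycycline 2 h later; signal read after 16 h incubation.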

[8] = qHTS assay to identify small molecule agonists of the AP-1 signaling pathway - cell viability counter screen (AID 1159525; calls by dose curve; further: nearly all actives have a fitted effect of over 55% in size)
Outline: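 Luminescent ATP readout (Cell Titer Glo, 30 min RT), normalised to DMSO and tetra n-octyl ammonium bromide controls. Cells were ME-180 AP-1-bla in 0.5% dialyzed FBS Opti-MEM, with a 5 h, 37 °C compound exposure.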

[9] = qHTS assay to identify small molecule agonists of the AP-1 signaling pathway (AID 1159526; calls by dose curve; further: on the % scale 0 is the no-effect control and ±100 the full control effect)
[10] = target: Retinoic acid receptor RXR-alpha (Homo sapiens) (UniProt P19793); experiment: qHTS assay to identify small molecule agonists of the RXR signaling pathway (AID 1159527; calls by dose curve; further: on the % scale 0 is the no-effect control and ±100 the full control effect; nearly all actives have a fitted effect of over 35% in size)
Outline: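 16 hr incubation of compound-treated RXR-alpha-UAS-bla HEK 293T cells (2% charcoal-stripped FBS, 37 C) preceded a 2 hr room-temperature LiveBLAzer FRET substrate step and blue/green fluorescence measurement.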

[11] = qHTS assay to identify small molecule antagonists of the retinoid acid receptor (RAR) signaling pathway - cell viability counter screen (AID 1159551); further: on the % scale 0 is the no-effect control and ±100 the full control effect; nearly all actives have a fitted effect of over 35% in size
Outline: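 Luminescent ATP quantitation (CellTiter-Glo) gave cell viability in C3RL4 cells exposed to test chemicals for 6 h at 37 C alongside 1 uM final retinol.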

[12] = qHTS assay to identify small molecule antagonists of the retinoic acid receptor (RAR) signaling pathway (AID 1159552)
Outline: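 C3RL4 RARE-luc cells, overnight plating; retinol 1 uM final added right after compound; 6 hr 37 C; luciferase read at 30 min RT.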

[13] = qHTS assay to identify small molecule agonists of the retinoic acid receptor (RAR) signaling pathway (AID 1159553); further: on the % scale 0 is the no-effect control and ±100 the full control effect
Outline: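 Luminescence from a RARE-driven luciferase reporter in C3RL4 cells served as the read-out, measured after 30 min with detection reagent at room temperature. Compounds in DMSO were applied for 6 hr at 37 C following overnight seeding.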

[14] = qHTS assay to identify small molecule agonists of the RXR signaling pathway - cell viability counter screen (AID 1159529)
Outline: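 In this parallel viability measure, GeneBLAzer RXR-alpha HEK 293T cells (2% charcoal-stripped FBS) were given a 5 hr preincubation, treated with compounds 16 hr at 37 C, and read by CellTiter-Glo luminescence.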

Sequence of Retinoic acid receptor RXR-alpha (Homo sapiens) (P19793 whole entry, looked up): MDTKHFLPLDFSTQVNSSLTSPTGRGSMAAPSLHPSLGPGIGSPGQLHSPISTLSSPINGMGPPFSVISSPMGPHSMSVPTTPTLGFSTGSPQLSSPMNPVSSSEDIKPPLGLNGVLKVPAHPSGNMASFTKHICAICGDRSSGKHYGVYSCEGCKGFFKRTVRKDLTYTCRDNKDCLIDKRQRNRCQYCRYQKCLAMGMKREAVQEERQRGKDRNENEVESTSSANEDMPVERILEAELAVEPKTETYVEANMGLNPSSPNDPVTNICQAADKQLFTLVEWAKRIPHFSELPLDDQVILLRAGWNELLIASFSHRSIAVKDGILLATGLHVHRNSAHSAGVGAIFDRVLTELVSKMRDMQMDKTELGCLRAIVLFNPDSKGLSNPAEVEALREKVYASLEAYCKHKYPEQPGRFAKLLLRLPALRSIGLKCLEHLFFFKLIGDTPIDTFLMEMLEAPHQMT

Cc1ccc2c(c1)CCCN2
inactive: Potency [1] | Potency [2] | outcome [3] | Potency [4] | Potency [5] | Potency [6] | Potency [7] | Potency [8] | outcome [9] | Potency [10] | Potency [11] | Potency [12] | Potency [13]

CC(=O)Oc1cccc(O)c1
inactive: Potency [1] | Potency [2] | outcome [3] | Potency [4] | Potency [5] | Potency [6] | Potency [7] | Potency [8] | outcome [9] | Potency [10] | Potency [14] | Potency [11]

c1ccc2sc(SSc3nc4ccccc4s3)nc2c1
inactive: Potency [1] | Potency [2] | outcome [3] | Potency [4] | Potency [5] | activity, negative = cytotoxicity [6] -8.11% [at 19 µM] | activity change, negative = inhibition [7] 7.93% [at 19 µM] | viability change, negative = cytotoxic [8] -2.35% [at 15.8 µM] | activation [9] 15.6% [at 15.8 µM] | activation [10] -16% [at 15.8 µM] | activity change, negative = cytotoxicity [14] -2.29% [at 15.8 µM] | activity change, negative = cytotoxicity [11] 0.484% [at 19 µM]

C=CCOC(=O)COCCC(C)C
inactive: Potency [1] | Potency [2] | outcome [3] | Potency [4] | Potency [5] | Potency [6] | Potency [7] | Potency [8] | outcome [9] | Potency [10] | Potency [14] | Potency [11] | Potency [12] | Potency [13]

CN=C(N)NC(=O)Nc1c(C)cccc1C
inactive: Potency [1] | Potency [2] | outcome [3] | Potency [4] | Potency [5] | Potency [6] | Potency [7] | Potency [8] | outcome [9] | Potency [10] | Potency [11]

CNC1CCCN(c2c(F)cc3c(=O)c(C(=O)O)cn(C4CC4)c3c2OC)C1 (centres undefined)
inactive: Potency [1] | Potency [2] | outcome [3] | Potency [4] | Potency [5] | Potency [6] | Potency [7] | Potency [8] | outcome [9] | Potency [10] | Potency [14] | Potency [11] | Potency [12] | Potency [13]

Nc1ccn([C@H]2CS[C@@H](CO)O2)c(=O)n1
inactive: outcome [3] | Potency [4] | Potency [5] | Potency [6] | Potency [7] | Potency [8] | outcome [9] | Potency [10] | Potency [14] | Potency [11] | Potency [12] | Potency [13]

CCSC(=O)N(CC)CC
inactive: Potency [1] | Potency [2] | outcome [3] | Potency [4] | Potency [5] | Potency [6] | Potency [7] | Potency [8] | outcome [9] | Potency [10] | Potency [14] | Potency [11]

O=C1OC(=O)c2c(Br)c(Br)c(Br)c(Br)c21
inactive: Potency [1] | Potency [2] | outcome [3] | Potency [4] | Potency [5] | Potency [6] | Potency [7] | Potency [8] | outcome [9] | Potency [10] | Potency [14] | Potency [11] | Potency [12] | Potency [13]

CCCCCC
inactive: Potency [1] | Potency [2] | outcome [3] | Potency [4] | Potency [5] | Potency [6] | Potency [7] | Potency [8] | outcome [9] | Potency [10] | Potency [14] | Potency [11] | Potency [12] | Potency [13]

O=CNNC=O
inactive: Potency [1] | Potency [2] | outcome [3] | Potency [4] | Potency [5] | Potency [6] | Potency [7] | Potency [8] | outcome [9] | Potency [10] | Potency [14] | Potency [11]

CCC(C)(C)C(=O)O
inactive: Potency [1] | Potency [2] | outcome [3] | Potency [4] | Potency [5] | Potency [6] | Potency [7] | Potency [8] | outcome [9] | Potency [10] | Potency [14] | Potency [11] | Potency [12]

O=C1OC[C@H](Cc2cccc(O)c2)[C@H]1Cc1cccc(O)c1
inactive: Potency [2] | outcome [3] | Potency [4] | Potency [5] | Potency [6] | Potency [7] | Potency [8] | outcome [9] | Potency [10] | Potency [14] | Potency [11]

CC(C)N=C=NC(C)C
inactive: Potency [1] | Potency [2] | outcome [3] | Potency [4] | Potency [5] | Potency [6] | Potency [7] | Potency [8] | outcome [9] | Potency [10] | Potency [14] | Potency [11] | Potency [12] | Potency [13]

Nc1nc(-c2ccc([N+](=O)[O-])cc2)cs1
inactive: Potency [2] | outcome [3] | Potency [4] | Potency [5] | Potency [6] | Potency [7] | Potency [8] | outcome [9] | Potency [10] | Potency [14] | Potency [11] | Potency [12]

Nc1ccc(F)cc1
inactive: Potency [1] | Potency [2] | outcome [3] | Potency [4] | Potency [5] | Potency [6] | Potency [7] | Potency [8] | outcome [9] | Potency [10] | Potency [11] | Potency [13]

CC(C)C1CCC(C(=O)N[C@H](Cc2ccccc2)C(=O)O)CC1 (some centres undefined)
inactive: Potency [1] | Potency [2] | outcome [3] | Potency [4] | Potency [5] | Potency [6] | Potency [7] | Potency [8] | outcome [9] | Potency [10] | Potency [14] | Potency [11] | Potency [12]

O=C(O)CCC(=O)OC[C@@H](NC(=O)C(Cl)Cl)[C@H](O)c1ccc([N+](=O)[O-])cc1
inactive: Potency [1] | Potency [2] | outcome [3] | Potency [4] | Potency [5] | Potency [6] | Potency [7] | Potency [8] | outcome [9] | Potency [10] | Potency [14] | Potency [11] | Potency [13]

CS(=O)(=O)c1ccc([C@@H](C[C@H]2CCC(=O)C2)C(=O)Nc2cnccn2)cc1Cl
inactive: Potency [1] | outcome [3] | Potency [4] | Potency [5] | Potency [6] | Potency [7] | Potency [8] | outcome [9] | Potency [10] | Potency [14] | Potency [11]
